# The whole screen tested about 310,000 compounds, of which about 3,600 (1.2%) were called active.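 Rule for the calls: active = ratio plate-corrected score three or more library SD toward inhibition, starting fluorescence score within five deviations; inactive = the rest.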 The entries come from a sample that favours actives as a whole.
# Biological target: Anoctamin-1 (Mus musculus) (UniProt Q8BHY3)
# Experiment: TMEM16A chloride channel inhibitors, primary screen, cell-based, HTS (AID 588511);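 for normalized B-score (activity score, 25-100; higher = stronger inhibition): score derived from kinetic fluorescence span divided by baseline fluorescence per well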
# Conditions: HEK293 TMEM16A/YFP iodide influx fluorescence, ionomycin; at 10 µM
# Chain of Anoctamin-1 (Mus musculus) (Q8BHY3 whole entry, looked up): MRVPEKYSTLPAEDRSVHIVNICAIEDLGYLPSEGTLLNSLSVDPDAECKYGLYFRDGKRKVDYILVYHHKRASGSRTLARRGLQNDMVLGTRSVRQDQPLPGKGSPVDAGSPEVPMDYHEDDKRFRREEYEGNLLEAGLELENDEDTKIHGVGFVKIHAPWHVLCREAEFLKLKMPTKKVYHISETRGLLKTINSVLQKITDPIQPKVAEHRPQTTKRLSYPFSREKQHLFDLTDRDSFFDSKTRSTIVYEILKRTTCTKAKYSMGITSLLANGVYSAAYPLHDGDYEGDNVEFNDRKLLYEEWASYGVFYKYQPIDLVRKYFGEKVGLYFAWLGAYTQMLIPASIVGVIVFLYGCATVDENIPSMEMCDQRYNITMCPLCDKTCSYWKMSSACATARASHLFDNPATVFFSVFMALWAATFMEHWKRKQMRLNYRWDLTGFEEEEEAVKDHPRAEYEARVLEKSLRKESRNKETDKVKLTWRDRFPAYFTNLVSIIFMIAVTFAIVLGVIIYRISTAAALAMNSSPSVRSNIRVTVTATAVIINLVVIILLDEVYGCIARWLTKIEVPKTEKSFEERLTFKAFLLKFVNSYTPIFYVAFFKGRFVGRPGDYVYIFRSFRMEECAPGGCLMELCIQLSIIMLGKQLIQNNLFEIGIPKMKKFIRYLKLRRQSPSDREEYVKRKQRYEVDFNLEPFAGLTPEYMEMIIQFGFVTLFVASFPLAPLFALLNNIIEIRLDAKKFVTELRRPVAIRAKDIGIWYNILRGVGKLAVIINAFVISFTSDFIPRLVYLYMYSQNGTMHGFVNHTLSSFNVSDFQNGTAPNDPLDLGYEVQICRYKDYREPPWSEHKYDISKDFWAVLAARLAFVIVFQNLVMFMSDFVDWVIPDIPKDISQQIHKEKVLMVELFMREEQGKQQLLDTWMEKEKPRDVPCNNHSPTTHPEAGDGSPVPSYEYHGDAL
row,SMILES,"normalized B-score (activity score, 25-100; higher = stronger inhibition)"
1,CN(C)/C=N/c1cc(=O)n(C)c(=O)n1CC1CC1,inactive
2,CC(=O)c1c(C)[nH]c(C(=O)COC(=O)CCOc2ccc(C)cc2)c1C,inactive
3,COc1ccc(NCc2nnc(SCc3ccccc3)n2-c2ccc(OC)cc2)cc1,inactive
4,CSc1ccc(C(=O)C2CCCN(C(=O)c3ccc(C)nc3)C2)cc1 (stereo not drawn),inactive
5,CCc1cc2c(N3CCN(c4nnc(CC)s4)CC3)ncnc2s1,100 (active)
6,O=C(N1CCCCC1)N1CCN(C(=O)N2CCCCC2)CC1,inactive
7,Cc1ccnc(N2C(=O)c3ccccc3C2Nc2ccc3c(c2)OCCO3)c1 (stereo not drawn),inactive
8,CSc1nnc2c(n1)OC(c1ccsc1)N(C(C)=O)c1ccccc1-2 (stereo not drawn),100 (active)
9,c1ccc2c(c1)C(=NC1CCCCC1)NC2=NC1CCCCC1,inactive
10,O=C(NC(=S)Nc1ccccc1C(=O)O)c1ccc(-c2ccc(Br)cc2)o1,100 (active)
11,CCOC(=O)c1oc2ccccc2c1NC(=O)c1cccs1,25 (active)
12,O=C(Nc1cccnc1)c1noc2c1CCCCC2,inactive
13,N#Cc1nc(N)nc(N(c2ccccc2)c2ccccc2)n1,100 (active)
14,COc1cc(NC(=O)c2ccc(-c3csc(C)n3)cc2)c(OC)cc1Cl,inactive
15,CC(=O)Nc1ccc(OC(=O)COc2ccc(Br)cc2)cc1,inactive
16,Cc1ccccc1Cn1c(=O)[nH]c2ccccc21,inactive
17,CCCOc1ccc(C2=CSC3=NCCN23)cc1Cl,inactive
18,Cc1ccc(-c2nn(C(C)(C)C)c3ncnc(N)c23)cc1,inactive
19,Cc1cc(C)cc(OCC(=O)Nc2nc3ccc([N+](=O)[O-])cc3s2)c1,100 (active)
20,CN(Cc1cccnc1)C(=O)c1cc(COc2ccc3ncccc3c2)on1,100 (active)
21,CSc1cccc(NC(=S)N(C(C)C)C(C)c2ccccn2)c1 (stereo not drawn),25 (active)
22,CC(=N\NC(=O)c1cc(Br)ccc1O)/C(=N/O)C(=O)Nc1ccccc1,25 (active)

row,SMILES,"normalized B-score (activity score, 25-100; higher = stronger inhibition)"
1,Cc1nc2c(C(=O)NCc3ccc4c(c3)OCO4)c[nH]n2c(=O)c1Cc1ccccc1F,100 (active)
2,Cn1c2c(c(=O)n(C)c1=O)C(c1cccc([N+](=O)[O-])c1)Nc1ccccc1O2 (stereo not drawn),inactive
3,CCOC(=O)C1=C(CN2CCCCCC2)NC(=O)NC1c1cccc([N+](=O)[O-])c1 (stereo not drawn),inactive
4,CN1/C(=C\C(=O)c2oc3ccccc3c2N)C(C)(C)c2ccccc21,inactive
5,OCCn1c(-c2ccccc2)csc1=Nc1ccccc1,25 (active)
6,CC(=O)Nc1ccc(NC(=O)CSc2nnnn2-c2ccccc2F)cc1,inactive
7,CC1=C(C(=O)NC2CC(C)(C)Cc3c2cnn3-c2ccc(C)cc2)OCCO1 (stereo not drawn),inactive
8,Cc1ccccc1NC(=O)Nc1ccccc1N1CCCCC1,inactive
9,Cc1cc(-c2ccc(C)c(S(=O)(=O)Nc3ccc(S(N)(=O)=O)cc3)c2)on1,inactive
10,Nc1nc(-c2ccccc2)cc(-c2ccccc2)n1,inactive
11,Cc1cc(C)c2c(-n3cccc3)c(C(=O)NNS(=O)(=O)c3ccc(F)cc3)sc2n1,inactive
12,Cc1ccc(-n2ncc3c(=O)[nH]cnc32)c(C)c1,inactive
13,CC(=O)N1CCc2cc(S(=O)(=O)NC3CCCCC3)ccc21,inactive
14,CCOc1ccc(/C=C/C(=O)OCC(=O)c2ccccc2OC)cc1OC,inactive
15,Cc1oc(-c2ccccc2F)nc1CS(=O)CC(=O)NCCN1CCCCC1C (stereo not drawn),inactive
16,COc1ccc(OC)c(NC(=O)CN(C)CCOc2ccc(Br)cc2)c1,inactive
17,CCOC(=O)Cc1csc(NC(=O)CSc2nnc(-c3cccnc3)n2Cc2ccco2)n1,100 (active)
18,COCCCNC(=O)C1CCN(c2ccc(N3CCOCC3)nn2)CC1,inactive
19,S=C(NCC1CCCO1)N1CCN(c2ccc(Cl)c(Cl)c2)CC1 (stereo not drawn),100 (active)
20,O=C(CSCc1ccc(Cl)cc1)N1CCN(Cc2ccc3c(c2)OCO3)CC1,100 (active)
21,CCC(=O)N1CCCc2ccccc21,inactive
22,O=C1NCCn2nc3ccccc3c21,inactive

row,SMILES,"normalized B-score (activity score, 25-100; higher = stronger inhibition)"
1,CCOC(=O)CCc1c(C)c(C#N)c2[nH]c3ccccc3n2c1=O,inactive
2,CCOC(=O)N1CCN(Cc2nc3cc(NC(C)=O)ccc3n2C)CC1,inactive
3,Cc1cccc(-n2c(SCC(N)=O)nc3c(c2=O)C2(CCCCC2)Cc2ccccc2-3)c1,100 (active)
4,Cc1ccc(OCC(=O)Nc2ccc3oc(=O)ccc3c2)cc1C,inactive
5,COc1ccc(S(=O)(=O)N2CCCCCC2)cc1C(=O)N(C)Cc1cccc(OC)c1OC,inactive
6,COc1ccccc1-n1cnc2cc(NS(=O)(=O)c3ccccc3)ccc21,inactive
7,O=C(CN1C(=O)/C(=C\c2ccc(C(F)(F)F)cc2)Sc2ccccc21)NCc1ccco1,inactive
8,CC1CCCCN1C(=O)Cn1c(=O)oc2cc(S(=O)(=O)N3CCCCC3)ccc21 (stereo not drawn),inactive
9,O=C(CCc1ccccc1)Nc1ncc([N+](=O)[O-])s1,inactive
10,COC(C[C@@H]1O[C@@H]1C(=O)[C@H](C)OCc1ccccc1)OC,inactive
11,Cc1ccc(N2CC(C(=O)N3CCC4(CC3)CC(=O)c3ccccc3O4)CC2=O)cc1C (stereo not drawn),inactive
12,CC1CCCCN1CCCNC(=O)Cn1ncc2c([nH]c3ccccc32)c1=O (stereo not drawn),inactive
13,COc1ccc(-c2nc(CCNC(=O)c3ccc(Br)o3)cs2)cc1,100 (active)
14,COc1ccc(-n2ncc3c2CC(C)(C)CC3NC(=O)CCc2c(C)nn(C)c2C)cc1 (stereo not drawn),inactive
15,COc1ccnc(Oc2ccccc2)c1-c1ncn[nH]1,inactive
16,CCc1ccc[n+](-c2nc([O-])sc2C=O)c1,inactive
17,Cc1ccc(S(=O)(=O)NC2CCCCCC2)cc1C(N)=O,inactive
18,COc1ccc(SC[C@H](Cc2ccccc2)N2CCN(CCc3ccccc3)CCC2=O)cc1,inactive
19,C=CCOc1ccc(/C=C/C(=O)OC(C)C(=O)Nc2ccc(NC(C)=O)cc2)cc1 (stereo not drawn),inactive
20,Cc1c(NS(=O)(=O)c2ccc(NC3CCCC3)c([N+](=O)[O-])c2)c(=O)n(-c2ccccc2)n1C,inactive
21,CC(C(=O)NC1CCS(=O)(=O)C1)N1C(=O)/C(=C/c2ccc(Cl)cc2)SC1=S (stereo not drawn),inactive
22,Cc1cc(C)cc(NC(=O)Cn2cnc3c(nnn3Cc3ccc(F)cc3)c2=O)c1,inactive

row,SMILES,"normalized B-score (activity score, 25-100; higher = stronger inhibition)"
1,CCCOc1ccc(Cc2c(Cl)nc(SC)nc2NC)cc1,100 (active)
2,O=C(Nc1ccccc1F)c1ccccc1-c1ccccc1,inactive
3,COC(=O)Cc1ccc(N(Cc2ccccc2F)S(=O)(=O)c2ccc(Br)cc2)cc1,inactive
4,CSCc1ccc(C(=O)Nc2cc(C)cc(C)c2)cc1,inactive
5,CCCC(=O)Nc1ccccc1N1CCN(C(=O)c2ccccc2)CC1,25 (active)
6,CCOC(=O)C1=C(CN2CCc3ccccc32)NC(=O)NC1c1cccc([N+](=O)[O-])c1 (stereo not drawn),25 (active)
7,Clc1ccccc1SCc1nc2ccccc2[nH]1,inactive
8,COc1ccc(CCNc2cc(C)nc3c(-c4ccc(Cl)cc4)c(C)nn23)cc1OC,inactive
9,CCOC(=O)c1ccc(-n2c(CCC(=O)O)ccc2-c2ccccc2)cc1,inactive
10,COc1cccc(/C=C/C(=O)Nc2ccc3c(c2)OCCO3)c1,inactive
11,COc1ccc(S(=O)(=O)NCCc2c[nH]c3ccccc23)cc1OC,inactive
12,CN(C)CCCO/N=C(\c1ccccc1)c1ccncc1,inactive
13,CCOC(=O)c1cc(NC(=O)c2ccc(Cl)cc2)c(=O)oc1-c1ccccc1,inactive
14,O=C(C1CCN(Cc2ccc(Cl)cc2)CC1)N1CCN(Cc2ccc3c(c2)OCO3)CC1,inactive
15,CC(=O)NCCc1nc2cc(NC(=O)c3ccccc3)ccc2n1C,inactive
16,COc1ccc(NC(=O)CN(C)CC(=O)Nc2cccc(C(F)(F)F)c2)cc1,inactive
17,COC(=O)CCSc1cc([N+](=O)[O-])cc2c1c(C1OCCS1)nn2-c1ccccc1 (stereo not drawn),inactive
18,O=C(NCc1ccc2c(c1)OCO2)c1cc(F)c(F)cc1Cl,inactive
19,O=C(NCCc1ccc2c(c1)OCCO2)c1cc2ccccc2o1,100 (active)
20,O=C1CCC(=O)N(O)CCCCCNC(=O)CCC(=O)N(O)CCCCCNC(=O)CCC(=O)N(O)CCCCCN1,inactive
21,COc1ccc(OC)c(S(=O)(=O)N2CCCC(C(=O)N3CCC(C(N)=O)CC3)C2)c1 (stereo not drawn),inactive
22,O=C(Cc1c(F)cccc1Cl)Nc1ccc(-n2cnnn2)cc1,inactive

row,SMILES,"normalized B-score (activity score, 25-100; higher = stronger inhibition)"
1,CC(=O)c1cccc(NC(=O)N2CCCC2C(=O)NCCC(C)C)c1 (stereo not drawn),25 (active)
2,CS(=O)(=O)N(CC(=O)N1CCN(c2ccc(F)cc2)CC1)C1CCCCC1,inactive
3,Cc1ccc(-n2c(SCC(=O)NCCC3=CCCCC3)nc3n[nH]c(C)c3c2=N)cc1Cl,inactive
4,Cc1cc(=O)oc2cc(OCC3CC(c4ccccc4Cl)=NO3)ccc12 (stereo not drawn),inactive
5,CCCCn1c(SCC(=O)N2CCC(C(=O)OCC)CC2)nc2cc(S(N)(=O)=O)ccc21,inactive
6,CC(=O)N1CCCc2cc(S(=O)(=O)N3CCCC(C(=O)N4CCN(c5cccc(Cl)c5)CC4)C3)ccc21 (stereo not drawn),100 (active)
7,COc1ccc(CCNC(=O)c2ccccc2OCc2ccccc2)cc1,inactive
8,CCC(CC)C(=O)Nc1c2c(nn1-c1ccc(C)cc1)CS(=O)(=O)C2,inactive
9,Cn1cncc1COC(=O)c1ccc(Cl)cc1,inactive
10,CCOC(=O)N1CCN(C(=O)c2ccc3nc4cc(Cl)ccc4c(=O)n3c2)CC1,inactive
11,Cc1cc2c(cc1S(=O)(=O)CCC(=O)NCc1ccccc1)OCC(=O)N2,inactive
12,COc1cccc(NC(=O)c2ccc(S(=O)(=O)N(C)C)cc2)c1,inactive
13,COc1ccccc1CNC(=O)CSc1nc(=O)n(Cc2ccncc2)c2c1CCC2,inactive
14,CCn1c(SCc2cccc(C(=O)O)c2)nnc1-c1ccc(Cl)cc1,inactive
15,O=C(NNS(=O)(=O)c1ccccc1C(F)(F)F)c1cc2ncc(C(F)(F)F)cc2s1,inactive
16,CCc1cc2c(NC3CCCC3)ncnc2s1,inactive
17,CC(C(=O)Nc1ccccc1-c1ccccc1)N1CCOCC1 (stereo not drawn),inactive
18,Cc1cc(OC(=O)c2ccc(Cl)cc2)cc(=O)n1C,inactive
19,O=C(Nc1cccc(Cl)c1)Nc1ccccc1NS(=O)(=O)c1cccs1,100 (active)
20,O=C(NC1CCC(O)CC1)c1ccccc1OCc1ccc(F)cc1 (stereo not drawn),inactive
